Results filed as inconclusive are left out. Unmarked numbers belong to inactive results. Calls of active or inactive are those of the source. The call rests on the fitted dose curve; in most records, active means well fitted inhibition curve with a large enough effect; inconclusive means small, poorly fitted or top-dose-only effect; inactive means flat fitted curve, though single readings scatter.
system: DIV30; assay: qHTS profiling for inhibitors of Plasmodium falciparum proliferation (AID 504749); further: nearly all actives have a fitted effect of over 60% in size;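 on activity, negative = inhibition: 0% = DMSO vehicle and full inhibition = artemisinin control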; conditions: P. falciparum in erythrocytes, SYBR Green DNA, 72 h; series mostly up to 28.7 µM; activity, negative = inhibition: at the top concentration
Method in brief: (§1)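 Each compound contacts P. falciparum-infected red blood cells for 72 h at 37 C; lysis buffer (Tris, EDTA, saponin, Triton X, SYBR Green I) is added and fluorescence measured next morning; values normalized to controls.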
Potency means the concentration at half of the fitted maximal effect.

Row | SMILES | activity, negative = inhibition [%] | Potency
1 | C=C1C(=CC=C2CCC[C@@]3(C)[C@@H]2CC[C@H]3[C@H](C)CCCC(C)C)C[C@@H](O)C[C@@H]1O | -15.6 | 
2 | CCOC(=O)C1=C(C)NC(C)=C(C(=O)OCC)C1c1ccccc1C=CC(=O)OC(C)(C)C |  | 13.5 µM (active)
3 | CCCCCCCC(=O)O | -0.203 | 
4 | O=C1CSC2(CCN(CCCN3c4ccccc4Sc4ccc(Cl)cc43)CC2)N1 |  | 15.1 µM (active)
5 | O=C(O)CCC(=O)C(=O)O | -5.98 | 
6 | O=C(O)c1cc(=O)c2c3nc4ccccc4oc-3cc(=O)c2[nH]1 | -8.7 | 
7 | O=C(Nc1cccc(C(F)(F)F)c1)c1cc(Br)cc(Br)c1O |  | 13.5 µM (active)
8 | CC(Cc1ccc(O)c(O)c1)C(C)Cc1ccc(O)c(O)c1 (stereo not drawn) | -18.8 | 
9 | C#C[C@]1(O)CC[C@H]2[C@@H]3CCC4=CCCC[C@@H]4[C@H]3C(=C)C[C@@]21CC | -1.36 | 
10 | CCN(CC)CCOc1ccc(-c2nc3cc(Cl)ccc3s2)cc1 | -20.8 | 
11 | COC(=O)C1=C(C#N)NC(C)=C(C(=O)OC(C)C)C1c1cccc([N+](=O)[O-])c1 (stereo not drawn) |  | 10.7 µM (active)
12 | NC1C2CN(c3nc4c(cc3F)c(=O)c(C(=O)O)cn4-c3ccc(F)cc3F)CC12 (stereo not drawn) | -17.9 | 
13 | IC(I)I | -1.91 | 
14 | O=S(=O)(O)c1cc(O)c2c(N=Nc3ccc(Nc4ccccc4)c4c(S(=O)(=O)O)cccc34)cc(S(=O)(=O)O)cc2c1 | -12.7 | 
15 | NC(=O)c1ncn(C2OC(CO)C(O)C2O)n1 (stereo not drawn) | -3.72 | 
16 | COc1cc(-c2ccc(-[n+]3nc(-c4ccccc4)nn3-c3ccc([N+](=O)[O-])cc3)c(OC)c2)ccc1-[n+]1nc(-c2ccccc2)nn1-c1ccc([N+](=O)[O-])cc1 |  | 12 µM (active)

system: Dd2; assay: as above; conditions: P. falciparum in erythrocytes, SYBR Green DNA, 72 h; series mostly up to 28.7 µM; activity, negative = inhibition: at the top concentration
Method in brief: as §1

Row | SMILES | Potency | activity, negative = inhibition [%]
17 | C=C1C(=CC=C2CCC[C@@]3(C)[C@@H]2CC[C@H]3[C@H](C)CCCC(C)C)C[C@@H](O)C[C@@H]1O | 10 µM (active) | 
18 | O=C(COc1ccc(Cl)cc1)OCCNC12CC3CC(CC(C3)C1)C2 |  | -22.5
19 | CN=C(NC#N)Nc1ccc(C2=NNC(=O)C[C@@H]2C)cc1 |  | 0.907
20 | CCCCCCCC(=O)O |  | 14.1
21 | O=CCCCC=O |  | -0.578
22 | CCCCC(=O)O[C@]1(C(=O)CO)[C@H](C)C[C@H]2[C@@H]3CCC4=CC(=O)C=C[C@]4(C)[C@@]3(F)[C@@H](O)C[C@@]21C |  | -27.6
23 | CCCCCC(CC)COC(=O)CC(C(=O)OCC(CC)CCCC)S(=O)(=O)O (stereo not drawn) |  | -12.3
24 | CCOC(=O)C1=CC2(CC)CCCN3CCc4c(n1c1ccccc41)C32 (stereo not drawn) | 12.6 µM (active) | 
25 | O=C(O)CCC(=O)C(=O)O |  | 5.35
26 | O=C(O)c1cc(=O)c2c3nc4ccccc4oc-3cc(=O)c2[nH]1 | 12.6 µM (active) | 
27 | C#C[C@]1(O)CC[C@H]2[C@@H]3CCC4=CCCC[C@@H]4[C@H]3C(=C)C[C@@]21CC |  | 9.06
28 | COC(=O)C1=C(C#N)NC(C)=C(C(=O)OC(C)C)C1c1cccc([N+](=O)[O-])c1 (stereo not drawn) | 12.6 µM (active) | 
29 | IC(I)I |  | 3.2
30 | CC1=C(/C=C/C(C)=C/C=C/C(C)=C/CO)C(C)(C)CCC1 | 14.1 µM (active) | 
31 | COC(=O)[C@H]1[C@H]2CC3c4[nH]c5ccccc5c4CCN3C[C@@H]2CC[C@@H]1O (stereo partly drawn) |  | 1.86
32 | NC(=O)c1ncn(C2OC(CO)C(O)C2O)n1 (stereo not drawn) |  | -13.7
33 | CC[C@@]1(O)C(=O)OCc2c1cc1n(c2=O)Cc2cc3c([N+](=O)[O-])cccc3nc2-1 | 8.91 µM (active) | 

system: ECU; assay: as above; conditions: P. falciparum in erythrocytes, SYBR Green DNA, 72 h; series mostly up to 28.7 µM; activity, negative = inhibition: at the top concentration
Method in brief: as §1

Row | SMILES | Potency | activity, negative = inhibition [%]
34 | C=C1C(=CC=C2CCC[C@@]3(C)[C@@H]2CC[C@H]3[C@H](C)CCCC(C)C)C[C@@H](O)C[C@@H]1O | 10 µM (active) | 
35 | O=C(COc1ccc(Cl)cc1)OCCNC12CC3CC(CC(C3)C1)C2 |  | 0.589
36 | CN=C(NC#N)Nc1ccc(C2=NNC(=O)C[C@@H]2C)cc1 |  | 6.49
37 | CCCCCCCC(=O)O |  | 1.79
38 | O=CCCCC=O |  | -20.4
39 | CCCCCC(CC)COC(=O)CC(C(=O)OCC(CC)CCCC)S(=O)(=O)O (stereo not drawn) |  | 4.43
40 | CCCCCCOc1ccc(C(=N)N(CCCC)CCCC)c2ccccc12 | 8.91 µM (active) | 
41 | CCOC(=O)C1=CC2(CC)CCCN3CCc4c(n1c1ccccc41)C32 (stereo not drawn) | 11.2 µM (active) | 
42 | O=C(O)CCC(=O)C(=O)O |  | -1.5
43 | O=C(Nc1cccc(C(F)(F)F)c1)c1cc(Br)cc(Br)c1O | 10 µM (active) | 
44 | CC(Cc1ccc(O)c(O)c1)C(C)Cc1ccc(O)c(O)c1 (stereo not drawn) |  | -16.8
45 | COC(=O)C1=C(C#N)NC(C)=C(C(=O)OC(C)C)C1c1cccc([N+](=O)[O-])c1 (stereo not drawn) | 10 µM (active) | 
46 | CN(C)CCCN1c2ccccc2C(C)(C)c2ccccc21 |  | -21.7
47 | IC(I)I |  | 10.9
48 | CC1=C(/C=C/C(C)=C/C=C/C(C)=C/CO)C(C)(C)CCC1 | 10 µM (active) | 
49 | COC(=O)[C@H]1[C@H]2CC3c4[nH]c5ccccc5c4CCN3C[C@@H]2CC[C@@H]1O (stereo partly drawn) |  | 11.4
50 | O=S(=O)(O)c1cc(O)c2c(N=Nc3ccc(Nc4ccccc4)c4c(S(=O)(=O)O)cccc34)cc(S(=O)(=O)O)cc2c1 |  | -16.9
51 | NC(=O)c1ncn(C2OC(CO)C(O)C2O)n1 (stereo not drawn) |  | 3.72
52 | CC[C@@]1(O)C(=O)OCc2c1cc1n(c2=O)Cc2cc3c([N+](=O)[O-])cccc3nc2-1 | 7.94 µM (active) | 
53 | COc1cc(-c2ccc(-[n+]3nc(-c4ccccc4)nn3-c3ccc([N+](=O)[O-])cc3)c(OC)c2)ccc1-[n+]1nc(-c2ccccc2)nn1-c1ccc([N+](=O)[O-])cc1 | 12.6 µM (active) | 

Source: PubChem BioAssay (NCATS)
